Mito fusion yeast – inhibitors of mitochondrial division or activators of mitochondrial fusion; S. cerevisiae fusion-defective mutant growth rescue, CellTiterGlo 48 h; Potency, µM (titrated, usually from 46.1 µM), inactives show at the highest dose growth rescue (activation), usual class: activators; hit rate 0.23% among 320,000; also: % of control where 0% means no effect; nearly all actives have a fitted effect of over 45% in size
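S. cerevisiae fusion-defective temperature-sensitive mutants (e.g. fzo1-1, mgm1-5) grown 48 h at 37C in YPEG (ethanol/glycerol non-fermentable) medium with 23 nl compound per well; growth rescue read as CellTiterGlo luminescence.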
GCN5L2 inh – inhibitors of human GCN5L2 histone acetyltransferase | Q92830 | GCN5L2 HAT assay, ThioGlo1 CoA-SH fluorescence | Potency, µM (series often up to 58.9 µM), for the others: at the highest dose activity change, negative = inhibition, hits mostly inhibitors | hit rate 0.21% among 390,000 | AID 504327; also: % is scaled to controls: 0 for no effect and ±100 for the full control effect
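Free CoA generated was detected with ThioGlo1 (50uM) fluorescence at Ex340nm/Em540nm, read immediately and after 20 min at room temperature. Enzyme, 20 nM in HEPES pH 7.5 buffer, saw compounds 15 min before adding 75uM H3(1-25) peptide and 70uM acetyl-CoA.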
PLK1 PBD inh – blocks phosphopeptide binding to human PLK1 polo-box domain; P53350; Plk1 PBD binding of FITC phosphopeptide, fluorescence polarization; Potency, µM, inactives show max response, negative = inhibition, most hits filed as inhibitors; hit rate 2.8% among 360,000; also: series mostly up to about 57 µM; % is scaled to controls: 0 for no effect and ±100 for the full control effect; nearly all actives have a fitted effect of over 65% in size
PKM2 act – activators of human pyruvate kinase M2; hit rate 0.34% among 260,000; P14618; purified PKM2, Kinase-Glo ATP luminescence, activation; response scale: 0% is enzyme alone, no compound; AID 1631; Potency, µM (top dose mostly 57.5 µM), without a hit: top-dose activation, hits mostly activators; also: % is scaled to controls: 0 for no effect and ±100 for the full control effect; nearly all actives have a fitted effect of over 55% in size
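Kinase-Glo luminescence reports ATP generated from ADP (0.1 mM) and PEP (0.5 mM) by purified hPK-M2 after 1 h at room temperature, pH 7.2 imidazole buffer; intermediate enzyme activity allows detecting inhibitors and activators.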
GLS inhibitor – inhibitors of human glutaminase (GLS). GLS enzymatic activity, qHTS titration. Potency, µM (top dose mostly 45.5 µM), inactives show at the highest dose activity change, negative = inhibition, usual class: inhibitors. hit rate 0.21% among 410,000. AID 624170; also: % is scaled to controls: 0 for no effect and ±100 for the full control effect
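Enzyme dispensed in phosphate buffer (45 mM, pH 8.2, 0.02% Tween-20), compounds pinned in, then 1 mM L-glutamine solution and the glutamate oxidase–HRP–Amplex Red mix added; fluorescence read immediately and again after 30 min at room temperature.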
VDR inhibitor – blocks the human vitamin D receptor | P11473 | AID 504847 | hit rate 0.93% among 400,000 | VDR-SRC2-3 peptide fluorescence polarization, 2 h | Potency, µM, for inactives: max response, negative = inhibition, most hits filed as inhibitors; also: % is scaled to controls: 0 for no effect and ±100 for the full control effect
Target sequence (P11473 whole entry, looked up): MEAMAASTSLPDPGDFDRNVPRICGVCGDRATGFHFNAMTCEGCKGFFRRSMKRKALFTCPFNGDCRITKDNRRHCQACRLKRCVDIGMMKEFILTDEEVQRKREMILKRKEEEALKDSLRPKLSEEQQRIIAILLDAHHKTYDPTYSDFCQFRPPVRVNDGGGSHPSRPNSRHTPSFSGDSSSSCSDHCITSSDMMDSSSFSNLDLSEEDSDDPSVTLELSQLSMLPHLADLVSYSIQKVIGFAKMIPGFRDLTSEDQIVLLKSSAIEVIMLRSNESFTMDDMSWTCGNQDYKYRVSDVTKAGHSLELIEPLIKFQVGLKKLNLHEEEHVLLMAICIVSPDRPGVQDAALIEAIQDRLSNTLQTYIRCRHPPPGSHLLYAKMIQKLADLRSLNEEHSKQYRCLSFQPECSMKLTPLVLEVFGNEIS
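Measured by FP: displacement of SRC2-3 coactivator peptide from VDR by library compounds, following a two-hour ambient incubation.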
* = called active by the depositor; ? = inconclusive; · = not tested or not shown; [ ] = dose if it differs, or a comment. Only some compounds are listed: those with a hit (about 3.4% of all), similar ones and a draw of the others. Calls follow the shape of the dose curve; as a rule, active = well fitted curve in the direction sought with a large enough effect; inconclusive = small, poorly fitted or top-dose-only effect, or another doubt; inactive = no such curve, though single readings can be large; an effect the other way counts as inactive or inconclusive. Potency is read from the fitted curve at half-maximal effect.

SMILES	Mito fusion yeast	GCN5L2 inh	PLK1 PBD inh	PKM2 act	GLS inhibitor	VDR inhibitor
CCOC(=O)[C@H](CCc1ccccc1)NC(C)C(=O)N1CC2(CC1C(=O)O)SCCS2 (stereo partly specified)	·	·	·	·	-2%	·
Cc1ccc(C(=O)N/C(=C\c2cccs2)C(=O)NCCc2c[nH]c3ccccc23)cc1C	1%	-13%	-7%	-1%	5%	-6%
O=C(NCO)c1cccnc1	·	-17%	6%	·	-5%	-15%
COc1ccc(NS(=O)(=O)c2ccc(NC(=O)c3ccccc3)cc2)nn1	-9%	-8%	15µM*	-4%	0%	?
NC(CCC(=O)NC(CCSC(CC(=O)O)C(=O)O)C(=O)NCC(=O)O)C(=O)O (stereo unspecified)	·	0%	·	·	·	9%
C=C1CC2C(=O)N(Cc3cc(OC)ccc3OC)C(C(=O)OCC)C1N2C (stereo unspecified)	·	·	·	·	·	-20%
CCN(CC)CCOC(=O)c1ccc(N/C=C(/C#N)c2nc(-c3ccc(OC)cc3)cs2)cc1	-1%	-10%	-8%	-3%	-22%	26%
CCCc1cc(=O)[nH]c(SCC(=O)N(CC)c2c(N)n(Cc3ccccc3)c(=O)[nH]c2=O)n1	-3%	3%	-6%	·	-5%	7%
COc1ccc(Br)cc1S(=O)(=O)N1CCOCC1	3%	-2%	1%	4%	-2%	6%
CCCC(=O)N(CCN1CCOCC1)c1nc2c(OC)ccc(OC)c2s1	16%	-2%	-10%	·	5%	-3%
O=c1oc2ccccc2c(O)c1/C=C1\C=Nc2ccccc21	-3%	-15%	0.6µM*	-2%	?	-9%
Clc1ccccc1CNc1nc2ccccc2c2nc(-c3cccnc3)nn12	·	0%	·	·	-10%	-13%
OC1=C(O)c2nc3cc(F)ccc3nc21	-2%	-7%	21µM*	2%	29%	-7%
COC(=O)[C@H]1[C@H]2C[C@@H]3c4[nH]c5ccccc5c4CCN3C[C@H]2C[C@@H](OC(=O)c2cc(OC)c(OC)c(OC)c2)[C@@H]1OC	·	?	·	·	6%	35µM*
O=C(NC(=S)Nc1ccccc1C(=O)O)c1cncc(Br)c1	-1%	-13%	9.5µM*	1%	-8%	50µM*
COc1ccc(-c2noc(CN(C)C(=O)CCCN3C(=O)[C@H]4CC=CC[C@H]4C3=O)n2)cc1	·	·	-2%	·	-6%	·
COc1cc(C(=O)NCCc2cn3ccccc3n2)cc(OC)c1OC	1%	-23%	-8%	3%	0%	-2%
COc1cc(/C=C/C(=O)OCC(=O)Nc2ccc(C)c(S(=O)(=O)N3CCCCC3)c2)ccc1O	0%	-8%	7.5µM*	2%	?	?
CCOC(=O)c1c(/N=C/N(C)C)sc(/C=N/Nc2ccccc2)c1-c1ccccc1Cl	15%	-3%	-11%	8%	-5%	-6%
COc1ccc(C(=O)N2CCC[C@@]3(CCN(c4cccc(-c5ccccc5)c4)C3)C2)cc1	·	-14%	·	·	·	40µM*
Cc1ccccc1C(=O)N1CCC(C(=O)Nc2ccc(F)cc2F)CC1	·	-3%	·	·	0%	?
O=C(NCc1ccc(F)cc1)C1CCC(CNS(=O)(=O)c2ccccc2)CC1 (stereo unspecified)	12%	21%	27µM*	·	-1%	?
O=S(=O)(O)NC1CCCCC1	·	-2%	·	·	-2%	19%
CC(C)C[C@@H](CN)NC(=O)c1nc[nH]c1C(=O)N[C@@H](C)C(=O)CNC[C@H](CC(C)C)NC(=O)c1nc[nH]c1C(=O)N[C@@H](Cc1ccccc1)C(=O)O	·	·	?	·	?	-27%
CCOC1=C2[C@H](c3ccccc3Cl)N(S(=O)(=O)c3ccc(C)cc3)C[C@H]2C(C#N)(C#N)C(C#N)(C#N)C1	·	·	27µM*	·	?	·
SMILES	Mito fusion yeast	GCN5L2 inh	PLK1 PBD inh	PKM2 act	GLS inhibitor	VDR inhibitor
O=C(NC(=S)Nc1ccc(N2CCOCC2)c(Cl)c1)C(c1ccccc1)c1ccccc1	-11%	-11%	27µM*	3%	-8%	-16%
Cc1ccc(C(=O)N/C(=C\c2ccc(-c3ccccc3[N+](=O)[O-])o2)C(=O)NCCCN2CCOCC2)cc1	-5%	-23%	27µM*	·	12%	?
Nc1c(C(=O)N2CCOCC2)sc(=S)n1-c1ccccc1	1%	-24%	11µM*	-1%	-3%	50µM*
NS(=O)(=O)c1ccc(NC(=O)CN2CCCN(S(=O)(=O)c3ccc(F)cc3)CC2)cc1	-1%	-7%	-15%	0%	7%	-2%
CCOC(=O)c1[nH]c2c(c1Cc1ccccc1)C(=O)CC(c1ccccc1)C2 (stereo unspecified)	·	-13%	·	·	-3%	-11%
COc1ccc2nc(NC(=O)c3ccccc3C(=O)O)sc2c1	5%	-29%	-7%	·	2%	-20%
COc1cccc(C(=O)NC2C(=O)N3C(C(=O)O)=C(COC(C)=O)CSC23)c1 (stereo unspecified)	14%	0%	21µM*	·	-3%	?
C/C(=N\N=C1\NC(=O)C(Cc2ccccc2)S1)c1ccccc1 (stereo unspecified)	-10%	-17%	30µM*	3%	5%	7%
Cc1ccc(N(CC(=O)NCc2ccccc2)C(=O)c2csnn2)c(C)c1	-13%	3%	-7%	0%	-4%	-6%
N#CCCn1cc(C(N)=O)c(-c2ccc3ccccc3c2)n1	3%	-3%	27µM*	4%	-27%	-23%
COc1ccccc1OCC(=O)Sc1ccc(C)cc1	4%	-3%	3µM*	-3%	-4%	?
CCc1ccc(NC(=O)Cn2c(SCc3ccc(C)cc3)nc3ccncc32)cc1	·	·	·	·	·	-3%
Cc1ccc(C(=O)NCCn2cc(SCC(=O)Nc3cc(C)on3)c3ccccc32)cc1	-1%	-8%	1%	0%	3%	-5%
COc1cccc(NC(=O)CN2CCN(S(=O)(=O)c3ccc(C(C)C)cc3)CC2)c1	13%	?	30µM*	4%	8%	-1%
O=[N+]([O-])c1ccc2cn(C3OC(CO)C(O)C3O)nc2c1 (stereo unspecified)	·	·	-9%	·	-2%	·
NC(=O)C1CCN(c2cc(Cl)nc(N)n2)CC1	1%	-6%	8.4µM*	-1%	0%	79µM*
O=C(Cn1cc(C(F)(F)F)ccc1=O)N/N=C/c1ccccc1O	4%	-3%	30µM*	-2%	72%	?
CCOC(=O)C(=Cc1ccc(-n2cncn2)cc1)C(=O)OCC	-1%	2%	?	5%	-2%	16µM*
Cc1ccc(-c2nc(CS(=O)CC(=O)NC3CCCCC3)c(C)o2)cc1 (stereo unspecified)	4%	-5%	-16%	·	-12%	0%
COCCN(C(=O)c1csnn1)C(C(=O)NC1CCCCC1)c1ccccc1F (stereo unspecified)	24%	-2%	-5%	0%	7%	8%
N#Cc1nc(/C=C/c2ccc(F)cc2)oc1N1CCCCCC1	·	0%	·	·	3%	7%
Clc1cccc(Cl)c1CNc1ccc(N2CCCC2)cc1	-5%	3%	?	9%	7.1µM*	?
Cn1c(=O)oc2cc(S(=O)(=O)Nc3ccccc3)ccc21	?	1%	21µM*	2.5µM*	0%	-12%
